The nature of test [1]: Nuclear factor erythroid 2-related factor 2/antioxidant responsive element (Nrf2/ARE) small molecule agonists: qHTS cell viability counter screen in human keratinocytes (AID 1919968; active = well fitted curve in the direction sought with a large enough effect in the repeat runs; an effect the other way counts as inactive or inconclusive; also: nearly all actives have a fitted effect of over 55% in size; also: potency is read from the fitted curve at half-maximal effect). The essentials:
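KeratinoSens HaCaT cells, 1,500/well, preincubated 5 h, then exposed to compounds in DMSO for 23 h at 37 C/5% CO2. Viability read as CellTiter-Fluor fluorescence after 1 h, in the same wells as the ARE-luciferase read.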
In general terms: qHTS replaces the single test concentration by a dilution series.

Test [2] has as its target KiSS-1 receptor (Homo sapiens) (UniProt Q969F8). Kind of test: Human kisspeptin (KISS1R) small molecule agonists, calcium flux assay in KISS1R-HEK293 cells (AID 1920064; active = well fitted curve in the direction sought with a large enough effect in the repeat runs; an effect the other way counts as inactive or inconclusive). In short, it runs like this:
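HEK293 cells stably expressing human KISS1R were loaded with calcium dye for 1 h at 37 C, then given compound; fluorescence (Ex/Em 480/540) was read kinetically for 3 min. Fifteen concentrations, triplicate.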
Background: Calcium flux is commonly read through the fluorescence of an indicator in the cells.

Test [3] can be described thus: G protein-coupled receptor (GPCR) small molecule agonists, calcium flux assay: HEK293 wild type cell line counter screen (AID 1920065). In short, it runs like this:
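Wild-type HEK293 cells plated 18 h, loaded with calcium dye 1 h at 37 C, then compounds added in agonist mode (ATP as positive control). Kinetic fluorescence Ex/Em 480/540 recorded 3 min at 1 sec intervals; 15 concentrations, triplicate.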

A short description of test [4]: p53 small molecule agonists, cell-based qHTS assay with human liver microsomes (AID 1963577).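 Also: p53 response element beta-lactamase reporter cells with liver microsomes plus NADPH.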 The essentials: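 p53RE-bla cells; 5 h settle, 37 C/5% CO2; cpd + HLM 0.5 mg/mL + NADPH 0.5 mg/mL (final); 16 h 37 C; LiveBLAzer 2 h RT dark; fluorescence readout.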
Test [5] in a line: p53 small molecule agonists, cell-based qHTS assay with rat liver microsomes (AID 1963578). In short, it runs like this:
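Rat liver microsome activation: microsomes 0.5 mg/mL, NADPH 0.5 mg/mL final; p53RE-bla cells, 16 h 37 C; LiveBLAzer readout, 2 h RT dark.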

Test [6] can be described thus: p53 small molecule agonists, cell-based qHTS assay with human liver microsomes: qHTS cell viability counter screen (AID 1963579). Also: nearly all actives have a fitted effect of over 45% in size. In short, it runs like this:
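Luminescent CellTiter-Glo read-out, 30 min at room temperature, gauged cytotoxicity in p53RE-bla cells exposed 16 h at 37 C to DMSO-dissolved compounds with metabolic activation by human liver microsomes and NADPH, each 0.5 mg/mL final.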

Test [7] can be described thus: p53 small molecule agonists, cell-based qHTS assay with rat liver microsomes: qHTS cell viability counter screen (AID 1963580). Also: nearly all actives have a fitted effect of over 45% in size. The essentials: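 p53RE-bla HCT-116 cells (4,000/well) rested 5 h at 37 C, then given Tox21 compounds in DMSO with rat liver microsomes (0.5 mg/mL final) plus NADPH (0.5 mg/mL final) for 16 h at 37 C. Viability read by CellTiter-Glo luminescence after 30 min at room temperature.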

A short description of test [8]: p53 small molecule agonists, cell-based qHTS assay: qHTS cell viability counter screen (AID 1963581). Also: nearly all actives have a fitted effect of over 45% in size. The essentials: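 p53RE-bla HCT-116 cells, compounds added 5 h after plating and incubated 16 h at 37 C. Cytotoxicity measured in the same wells as intracellular ATP by CellTiter-Glo luminescence after 30 min at room temperature.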
The nature of test [9]: p53 small molecule agonists, cell-based qHTS assay (AID 1963582; active = well fitted activation curve with a large enough effect in the signal ratio in the repeat runs, not every such curve was filed as active; the % refers to the signal ratio). The essentials: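 p53RE-bla reporter cells, compounds added in DMSO after 5 h plating, incubated 16 h at 37 C. Beta-lactamase read via 2 h room-temperature LiveBLAzer B/G FRET substrate, fluorescence intensity.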
Test [10] has as its target 5-hydroxytryptamine receptor 2A (Homo sapiens) (UniProt P28223). The test is described as follows: 5-hydroxytryptamine receptor 2A (HTR2A) small molecule antagonists, cell-based qHTS assay (AID 1963586). Also: nearly all actives have a fitted effect of over 45% in size. The essentials: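 Antagonist-mode intracellular calcium assay: DOI (4 nM) added after 5 min compound pre-incubation at room temperature to dye-loaded HTR2A-CHO cells. Fluorescence followed for 3 min, sampled every second.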

For test [11] the target is unchanged. Kind of test: 5-hydroxytryptamine receptor 2A (HTR2A) small molecule agonists, cell-based qHTS assay (AID 1963587). Also: nearly all actives have a fitted effect of over 30% in size. The essentials: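 HTR2A-CHO cells, plated 18 h at 37 C/5% CO2, dye-loaded 1 h at 37 C; compounds in DMSO added by pin tool (agonist mode). Intracellular calcium flux read as kinetic fluorescence on FDSS over 2 min at 1 s intervals.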
For test [12], the target named is Muscarinic acetylcholine receptor M1 (Homo sapiens) (UniProt P11229). Kind of test: Cholinergic receptor muscarinic 1 (CHRM1) small molecule antagonists, cell-based qHTS assay (AID 1963588). Also: nearly all actives have a fitted effect of over 40% in size. In short, it runs like this: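 CHRM1-CHO calcium-flux assay, antagonist mode. Cells were seeded 18 h, dye-loaded 1 h at 37 C and given compound for 5 min at RT, then acetylcholine was added at 50nM. FDSS fluorescence was read 3 min; 15 concentrations, three runs.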
Muscarinic acetylcholine receptor M1 (Homo sapiens), sequence (P11229 whole entry, looked up): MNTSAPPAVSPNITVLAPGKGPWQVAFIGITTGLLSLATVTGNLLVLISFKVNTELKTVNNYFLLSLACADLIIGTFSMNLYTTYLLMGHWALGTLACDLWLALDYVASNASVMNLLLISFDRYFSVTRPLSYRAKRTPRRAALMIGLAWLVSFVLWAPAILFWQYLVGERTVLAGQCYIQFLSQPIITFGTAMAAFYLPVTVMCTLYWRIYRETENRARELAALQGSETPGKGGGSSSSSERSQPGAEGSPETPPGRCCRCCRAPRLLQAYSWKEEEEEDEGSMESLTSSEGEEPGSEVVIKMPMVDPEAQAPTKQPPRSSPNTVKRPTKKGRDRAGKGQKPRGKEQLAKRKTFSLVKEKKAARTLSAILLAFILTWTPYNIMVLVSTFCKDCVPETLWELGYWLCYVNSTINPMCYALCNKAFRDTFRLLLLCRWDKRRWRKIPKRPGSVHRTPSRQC

The target is the same in test [13]. The test is described as follows: Cholinergic receptor muscarinic 1 (CHRM1) small molecule agonists, cell-based qHTS assay (AID 1963589). Also: nearly all actives have a fitted effect of over 35% in size. The essentials:
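CHO cells stably expressing human CHRM1 were loaded with calcium dye for 1 h at 37 C, then compound was added in agonist mode. Intracellular calcium fluorescence was followed kinetically at 1 s intervals. Fifteen concentrations were tested in three independent runs.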

A short description of test [14]: cAMP Responsive Elements (CRE) small molecule agonists, cell-based qHTS assay (AID 1963590). The essentials: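 CRE-bla HEK 293T cells, 2,000/well in DMEM with 10% dialyzed FBS and 25 mM HEPES, pre-incubated 18 h at 37 C, then exposed to compound 3 h at 37 C. Beta-lactamase reporter read with LiveBLAzer B/G FRET substrate after 2 h at room temperature.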
A short description of test [15]: cAMP Responsive Elements (CRE) small molecule antagonists, cell-based qHTS assay (AID 1963591; active = well fitted inhibition curve with a large enough effect in the signal ratio in the repeat runs, not every such curve was filed as active; the % refers to the signal ratio). The essentials:
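CRE-bla HEK293T cells plated 18 h, then given compound plus NKH477 at 0.25 uM final for 3 h at 37C. Beta-lactamase reporter read with LiveBLAzer B/G FRET substrate after 2 h at room temperature.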

Test [16] addresses Beta-2 adrenergic receptor (Homo sapiens) (UniProt P07550). The test is described as follows: Adrenergic beta2 receptor (ADRB2) small molecule antagonists, cell-based qHTS assay (AID 1963592). Also: series mostly up to about 92 µM; nearly all actives have a fitted effect of over 50% in size. In short, it runs like this: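 Cells (CHO, stable ADRB2 overexpression) incubated 18-20hr at 37C; compounds added from DMSO; agonist mix (1nM isoproterenol, 100uM IBMX, 25uM Ro-20-1724) added; 0.5hr RT; d2-cAMP and anti-cAMP-cryptate added; 1hr RT; 665/615 nm read.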

The target is the same in test [17]. The test is described as follows: Adrenergic beta2 receptor (ADRB2) small molecule agonists, cell-based qHTS assay (AID 1963593).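 Also: CHO cells stably overexpressing human ADRB2.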 In short, it runs like this:
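CHO cells stably over-expressing ADRB2 were plated overnight at 37C, then dosed with compounds plus a stimulation mix containing 100uM IBMX and 25uM Ro-20-1724 for 0.5hr at room temperature. cAMP was measured by HTRF competition, 1hr.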

In test [18] the target is D(2) dopamine receptor (Homo sapiens) (UniProt P14416). Kind of test: Dopamine D2 receptor (DRD2) small molecule agonists, cell-based qHTS assay (AID 1963594). Also: nearly all actives have a fitted effect of over 35% in size. The essentials: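 HEK293 cells stably expressing DRD2 were cultured 24 h at 37 C, then given Ro20-1724 (0.1 mM final) and compounds for 10 min at room temperature. NKH477 (200nM) was then added for 30 min. cAMP was read by HTRF.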
D(2) dopamine receptor (Homo sapiens), sequence (P14416 whole entry, looked up): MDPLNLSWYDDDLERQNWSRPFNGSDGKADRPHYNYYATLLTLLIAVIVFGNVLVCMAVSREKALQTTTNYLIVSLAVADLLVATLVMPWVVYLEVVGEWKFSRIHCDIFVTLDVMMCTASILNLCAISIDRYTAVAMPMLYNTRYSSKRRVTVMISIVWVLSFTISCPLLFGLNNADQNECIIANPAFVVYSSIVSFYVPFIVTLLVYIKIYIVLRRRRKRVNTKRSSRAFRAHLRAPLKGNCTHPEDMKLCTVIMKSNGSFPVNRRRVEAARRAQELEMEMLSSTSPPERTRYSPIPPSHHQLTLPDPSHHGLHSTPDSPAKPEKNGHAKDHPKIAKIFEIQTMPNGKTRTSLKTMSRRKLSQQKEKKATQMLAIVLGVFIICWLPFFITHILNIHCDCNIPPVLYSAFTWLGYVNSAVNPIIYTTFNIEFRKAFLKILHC

Test [19] deals with Gonadotropin-releasing hormone receptor (Homo sapiens) (UniProt P30968). The test is described as follows: Human gonadotropin-releasing hormone receptor (GnRHR) small molecule agonists, calcium flux assay in GnRHR-HEK293 cells (AID 1920063). Also: nearly all actives have a fitted effect of over 35% in size. The essentials:
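HEK293 cells stably expressing human GnRHR were dye-loaded for 1 h at 37 C. Compound was added in agonist mode and fluorescence (Ex/Em 480/540) recorded kinetically for 3 min. Fifteen concentrations, triplicates.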

The target in test [20] is D(2) dopamine receptor (Homo sapiens) (UniProt P14416). The test is described as follows: Dopamine D2 receptor (DRD2) small molecule antagonists, cell-based qHTS assay (AID 1963595; active = well fitted inhibition curve with a large enough effect in the signal ratio in the repeat runs, with a control signal flat; the % refers to the signal ratio). The essentials:
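Antagonist mode in DRD2-HEK293 cells: after compound addition with 0.1 mM Ro20-1724, cells received quinpirole (12 nM) and NKH477 (200 nM) for 30 min at room temperature; HTRF cAMP read after 1 h detection.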

Values joined by “and” are separate entries in the source; they are usually repeats but may differ in a detail not shown here. Identical values can stand only once. Inconclusive results are not listed. Active and inactive are the calls of the source. Unless noted, calls follow the shape of the full dose curve.

Beta-2 adrenergic receptor (Homo sapiens), sequence (P07550 whole entry, looked up): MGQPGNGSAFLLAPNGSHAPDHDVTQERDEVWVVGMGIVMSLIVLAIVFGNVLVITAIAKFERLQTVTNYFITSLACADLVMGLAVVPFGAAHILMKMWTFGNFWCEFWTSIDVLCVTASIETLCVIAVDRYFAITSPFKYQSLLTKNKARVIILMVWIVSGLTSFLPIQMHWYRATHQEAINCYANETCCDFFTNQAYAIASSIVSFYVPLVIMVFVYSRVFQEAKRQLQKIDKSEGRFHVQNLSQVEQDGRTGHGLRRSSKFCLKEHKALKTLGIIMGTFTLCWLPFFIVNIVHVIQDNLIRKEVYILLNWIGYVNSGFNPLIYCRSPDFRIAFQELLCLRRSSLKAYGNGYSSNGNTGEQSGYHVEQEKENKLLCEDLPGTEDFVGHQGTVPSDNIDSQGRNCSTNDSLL
KiSS-1 receptor (Homo sapiens), sequence (Q969F8 whole entry, looked up): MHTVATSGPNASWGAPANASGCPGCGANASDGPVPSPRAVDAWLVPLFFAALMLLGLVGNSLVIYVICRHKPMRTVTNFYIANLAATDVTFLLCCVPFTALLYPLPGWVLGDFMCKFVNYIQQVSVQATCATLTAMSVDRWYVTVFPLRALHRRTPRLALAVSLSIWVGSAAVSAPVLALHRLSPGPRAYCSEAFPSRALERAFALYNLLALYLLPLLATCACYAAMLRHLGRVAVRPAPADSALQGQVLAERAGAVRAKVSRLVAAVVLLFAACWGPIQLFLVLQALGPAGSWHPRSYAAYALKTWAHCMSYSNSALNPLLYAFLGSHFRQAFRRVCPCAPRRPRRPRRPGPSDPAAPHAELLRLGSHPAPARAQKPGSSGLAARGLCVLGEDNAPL
5-hydroxytryptamine receptor 2A (Homo sapiens), sequence (P28223 whole entry, looked up): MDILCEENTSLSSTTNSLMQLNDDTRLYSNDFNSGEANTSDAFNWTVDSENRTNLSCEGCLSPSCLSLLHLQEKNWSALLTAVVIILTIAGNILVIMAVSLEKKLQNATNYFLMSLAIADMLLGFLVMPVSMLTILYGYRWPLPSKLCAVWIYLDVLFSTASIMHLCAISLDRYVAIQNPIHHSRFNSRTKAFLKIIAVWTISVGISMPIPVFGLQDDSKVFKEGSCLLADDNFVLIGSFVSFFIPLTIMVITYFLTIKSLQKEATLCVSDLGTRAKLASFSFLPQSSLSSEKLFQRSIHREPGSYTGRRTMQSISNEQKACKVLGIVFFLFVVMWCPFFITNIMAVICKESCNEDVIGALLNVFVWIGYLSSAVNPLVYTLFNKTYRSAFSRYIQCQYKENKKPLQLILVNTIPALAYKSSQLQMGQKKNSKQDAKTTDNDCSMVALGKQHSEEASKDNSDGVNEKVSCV
Gonadotropin-releasing hormone receptor (Homo sapiens), sequence (P30968 whole entry, looked up): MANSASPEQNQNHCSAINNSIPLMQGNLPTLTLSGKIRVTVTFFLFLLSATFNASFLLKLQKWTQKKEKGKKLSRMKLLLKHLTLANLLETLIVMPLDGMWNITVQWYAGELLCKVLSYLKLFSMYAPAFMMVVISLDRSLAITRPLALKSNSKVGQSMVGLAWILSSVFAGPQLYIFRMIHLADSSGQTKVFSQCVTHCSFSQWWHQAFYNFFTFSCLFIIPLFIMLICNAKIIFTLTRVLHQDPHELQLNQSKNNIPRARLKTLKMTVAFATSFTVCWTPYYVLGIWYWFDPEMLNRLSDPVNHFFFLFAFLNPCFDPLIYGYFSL

Take `CC(C)c1cccc(C(C)C)c1N`: the Potency entry in [1], in test [2], in [3], in [4], in test [5] and in test [6] was “inactive” throughout. The Potency entry in [7], in test [8], in test [9], in test [10], in [11] and in [12] was “inactive” in each case. Besides, the Potency result in [13], in [14], in test [15], in test [16], in test [17] and in test [18] was “inactive” in each case.

Take `O=C1NC2NC(=O)NC2N1` (centres undefined): the Potency entry in [1], in test [2], in test [3], in test [4], in test [5] and in test [6] was “inactive” each time. For the same compound, the Potency entry in [7], in test [8], in [9], in test [10], in [12] and in test [14] was “inactive” in each case. Also, the Potency entry in test [15], in test [16] and in test [18] was “inactive” in each case.

Turning to `CC/C(=C(/CC)c1ccc(O)cc1)c1ccc(O)cc1`, the Potency in test [1] was 42.9 µM (active) and 61.1 µM (active). Moreover, the Potency entry in [19], in test [2], in test [4], in [5], in [7] and in test [8] was “inactive” throughout. The Potency entry in [14], in [15], in test [16], in [17] and in test [20] was “inactive” each time.

Take `O=S(=O)(O)c1ccccc1O`: the Potency result in test [1], in test [3], in test [4], in [5], in [6] and in test [7] was “inactive” in each case. Also, the Potency entry in test [8], in test [9], in test [10], in test [11], in test [12] and in test [13] was “inactive” each time. The Potency entry in test [14], in [15], in [16], in [17], in test [18] and in test [20] was “inactive” in each case.

`CC1(C)C(O)C(C)(C)C1O` (centres undefined): the Potency entry in test [1], in [2], in [3], in test [4], in test [5] and in test [6] was “inactive” each time. Besides, the Potency result in test [7], in test [8], in [9], in test [10], in test [11] and in test [12] was “inactive” throughout. In addition, the Potency entry in test [13], in test [14], in test [15], in test [16], in [17] and in test [18] was “inactive” each time.

Regarding `c1ccsc1`, the Potency entry in test [1], in [19], in test [3], in test [4], in test [5] and in [6] was “inactive” each time. Moreover, the Potency entry in test [7], in [8], in [9], in test [10], in test [13] and in [14] was “inactive” throughout. The Potency result in test [15], in [16], in test [17], in [18] and in test [20] was “inactive” throughout.

Take `CCCCCCCCCCCCCCCC(=O)NCCO`: the Potency entry in test [19], in test [2], in [3], in test [4], in test [5] and in [6] was “inactive” throughout. Moreover, the Potency entry in test [7], in [8], in [9], in test [11], in test [12] and in test [13] was “inactive” each time. In addition, the Potency result in test [14], in test [15], in [16] and in test [18] was “inactive” in each case.

For the origin of these results see PubChem BioAssay (Tox21).
